The text below walks through data of PubChem BioAssay AID1508600 (Functional Genomics Laboratory (NCATS/FGL), 2020).

The campaign covered roughly 53,000 sequences. About 3,700 (7%) were called active. Many of the other results were omitted from the sample, so actives are more common in it than they were. Values without a mark were called inactive.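 How the source made its calls: active means gene knockdowns whose robust z-score for IL-1 alpha signal is at least 2 or at most -2, so actives lie on both sides; inactive means the rest.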

The experiment can be described thus: Components of the Cytosolic LPS Sensing Pathway: Gene Identification via Genome-wide siRNA Screen. The settings on record: RAW264.7 macrophages, IL-1a HTRF, actives lie on both sides, screened at 100 nM (by protocol), cells primed 5 h with Pam3CSK4 first. The text has this:
Non-canonical inflammasome activation by cytosolic LPS is a critical component of the host response to Gram-negative bacterial infection, however we lack a comprehensive understanding of the cellular processes that control this pathway. Here we describe a genome-wide siRNA screen to identify genes regulating the mouse macrophage IL-1 alpha response to cytosolic LPS.
RAW264.7 cells were maintained in complete DMEM media, comprising DMEM with 4.5 g/L glucose, 10% FBS (Gemini Bio-Products, West Sacramento, CA), 2 mM Glutamine (Lonza) and 20 mM HEPES (Lonza), hereafter complete DMEM.
The RNAi screen was conducted in 384-well format using the Ambion Silencer Mouse Genome siRNA Library (#4391425), which consists of three unique, nonoverlapping, nonpooled siRNAs for each of 17,000 gene targets. siRNA reagents ([…]) were stamped into 384-well white flat-bottom microplates (Corning, 3570) using a Velocity11 VPrep liquid handling system (Agilent) integrated into a BioCel robotic platform (Agilent) in columns 1-22, leaving columns 23-24 empty for negative (Ambion, Negative control #1) and positive (mouse Casp4) controls, respectively. The median value of each plate's negative control column was used to normalize sample wells, and the positive control was used to assess transfection efficiency and assay performance.
Lipofectamine RNAiMAX Transfection Reagent ([…]; Invitrogen) was added in […] serum-free, antibiotic-free media to plate wells using a Thermo Scientific Matrix WellMate and Microplate Stacker. Plates were incubated for 45 min at room temperature to allow for the sufficient formation of siRNA-lipid complexes. Cells were seeded at a density of 1x10^4 cells per well in 20 microL media containing 20% (vol/vol) FBS without antibiotics. The final concentration of siRNA in each well was 100 nM. Cells were cultured for 48h at 37 degrees C in 5% CO2 before addition of […] of TLR ligand Pam3CSK4 for 5 hours. The medium was then removed, replaced with […] growth media and cell were transfected with […] of LipidA and TransIT-TKO (Mirus) for 24 hour. At the end of the LipidA treatment, […] of supernatant was transferred to a 384 Greiner Bio-one non-binding low volume plate and […] of IL-1a HTRF reagent (Cisbio, 62MIL1APEH) was added and incubated at room temperature overnight. The plates were read on an EnVision plate reader (PerkinElmer). Cell viability was measured by adding 20ul Cell Titer Glo to the original plate and running a luminescence read on the EnVision. The quantified IL-1a signal for each siRNA gene-targeted well was divided by the median of the negative control wells and multiplied by 100 to achieve a negative control normalized value for each well/siRNA. This normalized value was then used to generate a robust z-score by first taking the log of each value and then by subtracting the median and dividing by the […].
In general terms: In TR-FRET formats the signal depends on donor and acceptor labels being close together.
In the case of GCCGAGAGAGCCAAUACAATT against Tbc1d16, the z-score is 0.248.
Then GGAUGCUCUAGUUCCAUUATT against Aym1, with 0.51; and GGAAGCAAGUAUCCCGAAUTT against Snhg11, with -2.58 (active); and GGAGUAGCAGAGCUUCUGGTT against S100a8, with 0.642.
Then GCCCUUGAAGAUUUGAGGUTT against Cops8, with 0.00555; and GGCUUCUGGUACAUUAUUGTT against Lcn10, with -1.23.
Then GCUUGUGCCAAGCAUUCUUTT against Rdh1, with 0.861; and GGAGAACAACAAAGACAAGTT against Hoxb8, with 2.69 (active).
On to GCCCUGGCAUGCUAACAAATT against Prpf3, for which the z-score is -0.749.
The same measure for GCAGUUACGUUAGUUAAUATT against Plekha1: 1.1; for UAAAUACUUACCAGCUGGATT against Olfr1306: 1.06.
Then GCUUGACCUUUUUACUCCUTT against Siglece, with 0.262; and CGGCAAAAUUAGCUAUUCATT against Exosc4, with 0.489; and GCUAAUGAUACAGAAGUUGTT against Snrpb2, with 0.661.
The same measure for GCACGGAUUAAUGUGAUGATT against Ilk: 0.406; for GGCGGAUCUCUUGAGUGUUTT against Glyctk: 0.213.
For GGAUCCUUAAUCGAUACACTT against Gng3, the z-score was 2.38 (active).
Regarding CGCAGGACUAUAAACUGAATT against Ptdss2, the z-score was 0.954.
The same measure for GGAACACCACCUUAGAGAUTT against Hnrnpa2b1: 1.52; for GGAUCUGUUACUCUGAUACTT against Pias4: 0.847; for CGUGAUGCUGUAAAUAGUUTT against AI606181: -0.485.
The same measure for CGACAUUUGUGUUAACCAUTT against Gprc5c: -0.483; for GCCAGUAUUAGCCUAGAUCTT against Vstm5: -1.65.
The same measure for GCCGAACUUCGGAAUUCUGTT against Nf1: 2.08 (active).
Consider GUUGAGUGGCUGUGAUAUATT against Nms, for which the z-score is -0.00159.
Consider GCAUUGUGCUCAAAUCUGCTT against C1qtnf7, for which the z-score is -0.168.
Consider GGUGAACUUCUUUGGUGCATT against Hsd11b2, for which the z-score was 0.0519.
The same measure for GGUUUGUUGUUGUUUUUGGTT against Vezt: 0.44.
In the case of GCCGUUUGUACCUUGUCAGTT against 4933430I17Rik, the z-score is -3.01 (active).
GGCUAUGCAAGUGGAGAGCTT against Nfat5: the z-score was -0.311.
The same measure for GGAACGUGGAUCUUUUUAUTT against Wiz: 2.42 (active).
Regarding GGAUAAUUUAAACAUGGGATT against Cd276, the z-score was -1.08.
The same measure for GCAGCUUGCUUGAUUCAAGTT against Iqcb1: 0.424; for GGCAGCUUUGGAACAACUATT against Zc3h14: -0.477.
As to UGGCCACGACCCUGAACUUTT against Ghrhr, the z-score is 0.56.
Then GGCCUUUUGGCUUUGAUCUTT against Hoxb1, with -1.86.
In the case of GGGAACUUCCUUGAGAAGATT against Mgat4d, the z-score is 0.654.
The same measure for “GGCUUUUUAGGAAACUAUATT against Olfr361”: 2.12 (active); for AACCAUGAUGCUUACGUUUTT against S100a10: 0.285.
Then GCCGUCAGAUGACAACUAGTT against Lta, with 0.481.
Turning to GGUUCUAUCUACCUACAGGTT against Igfn1, the z-score was 1.78.
Consider GGCAACUUCAAGUCCAUAUTT against Pnma3, for which the z-score was 3.18 (active).
On to CCUUAGAUAUCUACUGUAATT against Trim2, for which the z-score is 1.37.
As for GCAGUAGCGACGAAGGAUGTT against Rnf113a2, the z-score is -2.12 (active).
For GCAACAAUAUUGCUCUAGATT against Galntl6, the z-score is -0.452.
In the case of GGUGCUGAUGGGAGAUAGUTT against 1700010H22Rik, the z-score was -0.851.
As to GCGAAUGAUAUGUAUCAGATT against Pik3r1, the z-score is 0.647.
For the sequence UGCAAUCCGGAUCAAACGUTT against Cebpb, the z-score was -2.03 (active).
Consider GGAUUUCUACAGGGUGUAUTT against Trim8, for which the z-score is -1.19.
The same measure for GGUUUGAAAUAUUGUGGAUTT against Spdye4b: -1.23; for GGAUCACAGCAGAAGAAAUTT against Tmem144: -2.95 (active); for GGUGAGACAGAUAAAGUUCTT against Olfr1124: 1.15.
Then GGUGCCGAACGUGUAAUUATT against Rarb, with 0.936; and GGAAAGGAACAUAUUUGACTT against Gss, with 0.0774.
The same measure for GGACCUGAUCUUCAGGUUUTT against Gpc5: 1.73.
In the case of GGACAUGUCCGAAUACUACTT against Pdss1, the z-score was 2.34 (active).
Then CCUCAUUCAAGAAACCUCATT against Comtd1, with -1.13; and GCGAAACUUCCAGAUCUAGTT against Cnot11, with 2.14 (active).
The same measure for GGUUGUGAAACGAUGCCCUTT against Trp63: -0.512; for CUCCCUGGCAUUAAUCCGUTT against Tepp: 0.0788; for CCAUGGCCAAGAACUAGUUTT against Hp: 1.26.
Then GGACGUGCUUACAUUGUACTT against Pcdhb9, with -0.212; and GCCUUUGUGUUACAAUAUGTT against Fermt2, with 0.487.
CCUAUGUCAUCAUUGGAGUTT against Tmem45a2: the z-score is -0.613.
The same measure for GGCUUUGAAACAUAAGAACTT against Zfp472: -0.553; for GGGUGUCAUAUAUAUUGCUTT against Gpr83: 0.889; for GCUGAAAGAUUUACUGCCCTT against Bhlhe41: 2.95 (active).
Then “GGUAUAGCGGUGCAUGUCATT against Bmp8a”, with -0.823; and GGACAGUUCUUACUUUACATT against Drd2, with 1.18.
The same measure for GGAUCCUCGGACUAAAAGUTT against Pnma1: -0.228; for GCGAAUCCACUUAAUUCGATT against Abhd4: 1.35.
As to GGUUGGCUUCAAAAAUAUGTT against Psmb1, the z-score was -1.04.
Then GGACAAAAACAAACAUGAGTT against Vwa3a, with -0.665; and GGGAUUUUCAGGGAGAUUUTT against Plekho1, with 1.46.
The same measure for CCGUGUCAUUUGGAGAGCUTT against Ndufaf5: -0.248; for GGAGCAUUGCCUUUUAAAGTT against Psph: -0.474.
Then GCCCUACCAAAAGGAUGAUTT against Cfap300, with -2.02 (active); and GCCAAGAAACAAUACUCAUTT against Olfr1352, with 0.694.
For GCACUUCUUUGUGCAAAGCTT against Shfl, the z-score was -0.311.
For GGUCUCAUUUCAAAUGGUUTT against Lonrf3, the z-score is 0.63.
With CCAUUCCUACAGCAUGCGUTT against Slc27a1, the z-score was 0.523.
The same measure for GCGGCCUGUGAGAGUUUAUTT against Pcyt1a: 3.4 (active).
For CCCUUCUCUGAUUGUCUGATT against Lce3b, the z-score was -0.452.
Turning to GCGAACAGUUGAAUAGAUUTT against Slc25a46, the z-score is -0.108.
Turning to GGAGCUGAGCAGUGAUGAATT against Snx29, the z-score is -2.08 (active).
As for GGCGAAUGUUUACGAGAACTT against Sh2d1b2, the z-score was 0.327.
GCCAGUUGGUUACUAUGGATT against Tax1bp3: the z-score was -0.412.
Then GCAAGACUCUACACAUCACTT against Nox4, with 0.0384.
The same measure for GCUCUGUUAAGGAAGAACATT against Safb2: 2.02 (active); for GCAUACUUAGGAUACACGCTT against A830005F24Rik: -0.647; for GUGCUUUCGUGUUUUUCAATT against Klrb1b: -0.388.
Turning to CCCAUAAGGGUGAAAUUCGTT against Tax1bp1, the z-score was 0.444.
Take GGAUCUUGAGUUGGAGUCCTT against Nupr1l: the z-score was -0.319.
The same measure for GGUCUGUAUGUCAUUUAUCTT against Ywhag: -0.208; for GCAGGAAUUCUUGAAUUAUTT against Ly75: 2.66 (active); for CCGUGUUCCGAGGAUAUGUTT against Cyp2e1: -0.212.
The same measure for GGAAGAACACAAGUGUUUUTT against Trem3: -0.626; for GGCAAAAAGGCAGUAGCCATT against Ncl: 0.644.
Take GGAUACAUUGAGAAAGACUTT against Tor1aip2: the z-score is 2.43 (active).
The same measure for GGACUCGUUCCACUAUCAUTT against Naa20: 0.33; for GCCGUUCCCAUUAUCGUUUTT against Tmem87a: -0.693.
Regarding GGCGAAUGUGUGAAGAGGCTT against H2-Q5, the z-score is -1.97.
Then GGGAUGGACAAGUUGUACUTT against Renbp, with -0.101; and GGAGACAGAUGAAUGAACCTT against Tifab, with 0.0548.
In the case of GGGAAUGGCUUGAUUCUGUTT against Olfr609, the z-score was 0.514.
Then GUGGACAUCCUCUCUGUCATT against Tmem54, with -2.23 (active); and GGCUAUUUUGGCUUGUAAATT against Jam2, with -0.504.
The same measure for GGAUAGGGAUUGGAGAUAUTT against Stn1: 0.203.
